Most compounds without a hit are left out; they make up all but 2.4% or so of the library.
D2 antag – antagonists of human D2 dopamine receptor. HEK293 TREx D2 cells, calcium flux, dopamine EC80. inhibition, % at 10 µM. 340,000 compounds, 2% hits; in the data active = inhibition above about 30%; inactive = below that, where a call was filed; also: 0% is about no effect
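Read-out: kinetic calcium fluorescence (1 cycle/s) in inducible HEK293 T-REx D2 cells after an EC80 dopamine addition that followed 180 s compound preincubation. Loss of the dopamine response indicates antagonism.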
D2 PAM-1 – positively modulates the human D2 dopamine receptor allosterically. P14416. HEK293 T-REx D2, calcium flux, EC20 dopamine potentiation. potentiation, % at 10 µM. 340,000 compounds, 0.34% hits;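 active = potentiation over 3 SD above the plate norm, cut at about 30% in these data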; also: 0% is about no effect
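Tetracycline-induced HEK293 T-REx cells force-coupled to calcium signalling expressed D2; compounds were pin-added after a 10 s baseline, read kinetically 180 s, then an EC20 dopamine challenge followed with a further 180 s calcium read.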
D2 ag-1 – agonists of human D2 dopamine receptor (beta-arrestin). DiscoveRx PathHunter D2 beta-arrestin, luminescence, 90 min; 100% = 57 uM dopamine signal. 360,000 compounds, 0.084% hits. AID 624465. activation, % (test concentration not listed); in the data active = activation above about 40%; inconclusive = between about 15% and that limit
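Agonist mode: compounds alone added to overnight-plated D2 PathHunter cells for 90 min at 37 C, with 57 uM final dopamine (EC100) defining full response. Beta-arrestin recruitment detected by chemiluminescent reagent, read after 1 h at ambient temperature.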
B2AR arrestin – agonists driving beta-arrestin recruitment to human beta2-adrenergic receptor | beta-arrestin recruitment to beta2AR, cell-based reporter | Potency, µM (series often up to 46.1 µM), for inactives: at the highest dose activation, most hits filed as activators | 330,000 compounds, 0.02% hits | AID 492947; active = well fitted activation curve with a large enough effect; inconclusive = small, poorly fitted or top-dose-only effect;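 also: potency is read from the fitted curve at half-maximal effect; 0% = DMSO controls and full agonism = EC100 isoproterenol or metaproterenol; nearly all actives have a fitted effect of over 65% in size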
Target sequence (P07550 whole entry, looked up): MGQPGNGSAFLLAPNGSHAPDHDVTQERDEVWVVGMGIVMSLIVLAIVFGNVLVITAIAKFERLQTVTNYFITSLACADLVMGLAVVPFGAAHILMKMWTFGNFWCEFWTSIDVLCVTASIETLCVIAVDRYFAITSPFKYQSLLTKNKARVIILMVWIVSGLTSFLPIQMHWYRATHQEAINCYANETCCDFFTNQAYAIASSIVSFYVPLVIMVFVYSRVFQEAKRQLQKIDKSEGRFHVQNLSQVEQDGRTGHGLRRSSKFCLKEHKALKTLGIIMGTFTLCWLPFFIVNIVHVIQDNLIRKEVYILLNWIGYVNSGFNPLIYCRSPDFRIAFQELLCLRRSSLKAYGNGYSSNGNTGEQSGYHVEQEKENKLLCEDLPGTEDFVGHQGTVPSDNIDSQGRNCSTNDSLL
D2 PAM-2 – positive allosteric modulators of human D2 dopamine receptor. P14416. DiscoveRx D2 beta-arrestin cells, luminescence, 90 min; 100% = 57 uM dopamine signal. potentiation, % (concentration not given with the values). 360,000 compounds, 0.23% hits. AID 624464; in the data active = potentiation above about 50%; inconclusive = mostly about 30% to 49%
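PathHunter beta-arrestin assay in DiscoveRx D2 cells. Compounds were added with an EC20 of dopamine (50 nM final) for 90 min at 37 deg C. Luminescence was read 1 h after detection reagent, with 57 uM dopamine as the EC100 control.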
D2 ag-2 – agonists of human D2 dopamine receptor | AID 485358 | 340,000 compounds, 0.53% hits | HEK293 T-REx D2 cells, calcium flux agonist mode | activation, % at 2 µM | P14416;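 active = activation over 3 SD above normal in the single-dose calcium agonist read, cut at about 30% in these data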; also: 0% is about no effect
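Agonism is scored from calcium flux in a force-coupled, inducible HEK293 cell line expressing D2, read kinetically for 180 s after compound addition against dopamine controls.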
The depositor's hits bear a star; ? = inconclusive; nt = no result given.

SMILES	D2 antag	D2 PAM-1	D2 ag-1	B2AR arrestin	D2 PAM-2	D2 ag-2
CC(=O)OCCn1c2nc(=O)[nH]c(=O)c-2nc2cc(C)c(C)cc21	29	9	-2	-1%	-3	112*
N#C/C(=C1/C(=O)Nc2ccc(Br)cc21)c1ccccn1	-6	-4	-5	0%	-6	1
CC1CCCN(CCCCOc2cccc(Br)c2)C1 (stereo not drawn)	75*	-20	0	-2%	-32	0
CN(C(=O)c1cccc(NC(=O)Cc2ccc(NC(=O)C3CCN(C(=O)C4CC4)CC3)cc2)c1)C1CCC1	nt	nt	-1	nt	2	nt
CCOC(=O)N1CCC(NC(=O)c2ccc(CS(=O)c3ccc(Cl)cc3)o2)CC1 (stereo not drawn)	8	0	0	0%	1	1
COc1ccccc1NC(=O)NC1CCS(=O)(=O)C1 (stereo not drawn)	39*	-5	-4	0%	-4	1
CN(Cc1nc(-c2ccccn2)no1)S(=O)(=O)c1ccccc1	37*	nt	-1	0%	13	4
Cc1nc([N+](=O)[O-])c(N2CCN(C)CC2)n1Cc1ccccc1	6	-13	-2	0%	-11	-1
Cn1cc(-c2cc3n(n2)CCC(=O)N3CCCC(=O)NCc2ccc(F)cc2)c2ccccc21	nt	-9	nt	nt	nt	-1
CCN(CC)CCn1c(NCc2cccc(OC)c2)nc2ccccc21	44*	-19	-6	1%	-39	0
O=C(NNC(=O)c1cccc(C(F)(F)F)c1)c1ccc(-n2cnnn2)cc1	nt	nt	-1	0%	0	nt
CCCn1c(=O)c(C(=O)c2ccccc2)nc2ccccc21	nt	nt	1	0%	-8	nt
CC(=O)c1ccc2c(c1)C1C=CCC1C(C(=O)O)N2 (stereo not drawn)	5	20	6	0%	6	1
Nc1ccn([C@@H]2O[C@H](C(=O)N[C@H]3c4ccccc4C[C@H]3O)[C@@H](O)[C@H]2O)c(=O)n1	nt	nt	-3	nt	-3	nt
Cc1ccc(S(=O)(=O)N(CC(=O)Nc2cccnc2)c2cccc([N+](=O)[O-])c2)cc1	50*	-23	-1	0%	-21	-1
Cc1ccc(/C=C/C(=O)c2ccc([N+](=O)[O-])o2)cc1	1	7	10	7%	54*	1
Cc1ccc(CCNC(=O)Cc2ccc(NC3=NC4CS(=O)(=O)CC4S3)cc2)cc1 (stereo not drawn)	38*	-4	-6	0%	-5	0
CN(C(=O)CN1CCN(c2cnn(-c3ccccc3)c(=O)c2Cl)CC1)C1CCS(=O)(=O)C1 (stereo not drawn)	33*	-4	-2	0%	7	0
Cc1nn(CC(C)C(=O)N2CCN(S(=O)(=O)c3ccc(Cl)cc3)CC2)c(C)c1C (stereo not drawn)	32*	-16	-4	0%	-3	2
COc1ccc(OC)c(C2=NOC(C(=O)NCc3cccnc3)C2)c1 (stereo not drawn)	-17	3	-1	0%	-2	0
CC(C)Cc1nnc(NC(=O)c2cc(-c3ccncc3)nc3ccccc23)s1	3	18	3	0%	3	1
COc1ccccc1NS(=O)(=O)c1cccc(C(=O)NCC(c2ccco2)N2CCCCC2)c1 (stereo not drawn)	2	4	-2	1%	-41	0
COc1ccc(CNc2nc3ccccc3n2C)c(OC)c1	20	-7	-4	-1%	-32	-1
Cn1c(=O)c2c(nc(OCC3COC(C)(C)O3)n2Cc2ccccc2F)n(C)c1=O (stereo not drawn)	-4	6	0	-1%	-11	2
Cn1c(=O)oc2cc(S(=O)(=O)NCCC(=O)NCCc3ccc(Cl)cc3)ccc21	59*	-12	0	-1%	-25	0
SMILES	D2 antag	D2 PAM-1	D2 ag-1	B2AR arrestin	D2 PAM-2	D2 ag-2
CC(C)c1[nH]nc2c1C1(CCN(Cc3ccccc3)CC1)C(C#N)=C(N)O2	40*	-20	11	0%	2	5
COc1cc(OC)c2c(C)cc(=O)oc2c1C(CCN1CCOCC1)c1ccc2c(c1)OCO2 (stereo not drawn)	25	-18	1	4%	-22	0
CC12CCC(=O)C=C1CCC1C3CC(O)C(O)(C(=O)CO)C3(C)CC(O)C12F (stereo not drawn)	nt	nt	6	nt	8	nt
Cc1ccc(N=Cc2cccc(O)c2O)c(C)c1	-7	2	nt	4%	nt	0
COc1ccc(CCNC(=O)c2[nH]c(C)c(C(C)=O)c2C)cc1OC	38*	1	0	0%	-14	-1
COc1ccc(NC(=S)N(CCCN2CCOCC2)C(C)c2cc3cccc(OC)c3o2)cc1 (stereo not drawn)	35*	-18	-1	-1%	-15	0
c1nc(NCC2(N3CCOCC3)CCCCC2)c2ccsc2n1	-3	38*	-1	-1%	-8	-2
Cc1ccc(S(=O)(=O)NCCC(=O)NCCSc2ccc(Br)cc2)cc1	-1	-5	-2	-1%	-7	-1
O=C(Nc1ccc2[nH]c3c(c2c1)CCCC3)c1ccco1	-5	-7	-2	0%	-15	3
O=C(COC(=O)CNS(=O)(=O)c1ccc2ccccc2c1)Nc1ccccc1Sc1ccccc1	17	-22	2	-1%	4	34*
Cc1ccccc1C(=O)N1CCC(c2nc(-c3ccc(S(=O)(=O)N4CCCC4)cc3)no2)CC1	nt	8	nt	nt	nt	nt
Cc1noc(C)c1CSc1nc2[nH]ncc2c(=O)n1-c1ccccc1	-28	32*	-3	-1%	-6	0
COCC(=O)Nc1cccc(C(F)(F)F)c1	-8	33*	-6	-1%	-16	1
CCCNC(=O)Cn1cc(S(=O)(=O)N2CCCC2)c(S(=O)(=O)N2CCCC2)c1	37*	-3	-6	0%	-11	0
c1ccc(-c2nc3nonc3nc2-c2ccccc2)cc1	41*	12	?	0%	74*	1
CC1CCCCC1NC(=O)CSc1nc2ccccc2[nH]1 (stereo not drawn)	-15	37*	-3	0%	-1	-3
CC(C)(C)CN1CCC(Oc2cccc(C(=O)N3CCNC(=O)C3(C)C)c2)CC1	32*	7	-4	0%	-13	0
O=C(O)c1ccc(/C=N/n2cc(-c3ccccc3)[nH]c2=S)cc1	-3	-5	-6	0%	-18	-1
N/C(=N\OC(=O)c1cccc2ccccc12)c1cccc([N+](=O)[O-])c1	4	-9	?	0%	83*	0
CCOc1ccc(C(=O)N2CCN(C(=O)c3ccco3)CC2)cc1OCC	-3	6	2	0%	9	0

Source: PubChem (National Center for Advancing Translational Sciences (NCATS))
